This note sets out measurements from PubChem BioAssay (NCATS).

Where “and” joins values, the source holds several entries; their conditions need not be identical. Equal values may be shown once. Results filed as inconclusive are left out. Calls of active or inactive are those of the source. Unless noted, calls come from the whole dose curve; as a rule, active = well fitted curve in the direction sought with a large enough effect; inconclusive = small, poorly fitted or top-dose-only effect, or another doubt; inactive = no such curve, though single readings can be large; an effect the other way counts as inactive or inconclusive. Where only a bound is given, the exact number is not on record here.

Assay [1] in a line: Cell Viability - HepG2 (AID 433; calls by dose curve;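 note: potency is the fitted concentration of half-maximal effect; cells exposed to compound for 40 hours; potency for ATP loss meaning cytotoxicity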). The conditions noted are these: qHTS. Summed up: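 Read-out is luciferase-based quantitation of cellular ATP as a measure of viable HepG2 cells after 40 h treatment at 37 °C. Signal decrease is scaled between DMSO-only and 100 uM tamoxifen controls, with AC50 fitted by the Hill equation.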
Background: Quantitative high-throughput screening tests each substance at several concentrations.

The nature of assay [2]: Cell Viability - Mesenchymal (AID 546).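 Note: cells exposed to compound for 40 hours before reading.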 The conditions noted are these: mesenchymal cells viability, qHTS; activity change, negative = cytotoxicity: at 91.7 µM (top of the series). Summed up:
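In this qHTS cytotoxicity format, glomerulus-derived human mesenchymal kidney cells received compound for 40 hr, then luciferase-based ATP quantitation. Concentration-response data were fitted with the Hill equation.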

A short description of assay [3]: Cellular Toxicity (caspase-3) Jurkat (AID 655).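 Note: cells exposed to compound for 16 h at 37 °C before reading.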 The note with it: Jurkat caspase-3 activation, luminescence; caspase-3 activation: at 92.2 µM (top of the series), DMSO = 0%, tamoxifen = 100%. A digest of the protocol:
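5000 Jurkat cells/well; compound 16 hr, 37 °C; Caspase-Glo 3/7 added, 20 min RT; luminescence read. Norm: DMSO = 0%, tamoxifen 100 uM = 100%. AC50, Hill model.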

The nature of assay [4]: Cell Viability - LYMP1-002 - Assay at 16 hr (AID 948).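 Note: 0% = DMSO alone and full effect = 92 µM tetraoctylammonium bromide.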 The conditions noted are these: LYMP1-002 lymphoblastoid cell viability; series mostly up to 92.2 µM. A digest of the protocol:
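Seed 2500 LYMP1-002 cells per well in complete medium and hold 5 hr at 37 C. Add compound across a concentration series and incubate 16 hr at 37 C. Add CellTiter-Glo, wait 30 min at room temperature, read luminescence.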

Assay [5] is described as follows: Cell Viability - LYMP2-003 (AID 965).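 Note: cells exposed to compounds for 24 h before reading; 0% = DMSO only and full effect = 92 µM tetraoctylammonium bromide; nearly all actives have a fitted effect of over 50% in size.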 The conditions noted are these: LYMP2-003 lymphoblastoid cell viability; series mostly up to 92.2 µM. A digest of the protocol:
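Seed 2500 lymphoblastoid cells/well; incubate 5 hr, 37 C; add compounds; incubate 24 hr, 37 C; add CellTiter-Glo, 30 min RT; read luminescence. AC50 from Hill fit.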

Assay [6] can be described thus: Cell Viability - LYMP2-011 (AID 969).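 Note: 0% = DMSO only and full inhibition = 92 µM tetraoctylammonium bromide; nearly all actives have a fitted effect of over 60% in size.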 The conditions noted are these: LYMP2-011 lymphoblastoid cells viability; series mostly up to 92.2 µM. Summed up:
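Cytotoxicity qHTS with ATP content as read-out: lymphoblastoid cells (2500/well) exposed to compound for 24 h at 37 C, then luciferase luminescence measured. Concentration-response data fitted with the standard Hill equation to give AC50.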

A short description of assay [7]: Cell Viability - LYMP2-013 (AID 970).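 Note: 0% = DMSO only and full inhibition = tetraoctylammonium bromide control; nearly all actives have a fitted effect of over 55% in size.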 The note with it: LYMP2-013 lymphoblastoid cells viability; series mostly up to 92.2 µM. Summed up:
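qHTS cytotoxicity: ATP-dependent luminescence (CellTiter-Glo, 30 min room temperature) read after 24 h compound exposure at 37 C of 2500 LYMP2-013 lymphoblastoid cells per well. Concentration-response fitted with Hill equation to give AC50.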

Assay [8] can be described thus: Cell Viability - LYMP2-021 (AID 974). Note: % is set by controls: 0 for no effect and ±100 for the full control effect; nearly all actives have a fitted effect of over 55% in size. The note with it: LYMP2-021 lymphoblastoid cells viability; series mostly up to 92.2 µM. A digest of the protocol: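 AC50 values come from Hill-equation fits to CellTiter-Glo luminescence (ATP content), read after 24 hour compound exposure at 37 C of 2500 LYMP2-021 lymphoblastoid cells/well; tetraoctylammonium bromide as positive control.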

A short description of assay [9]: Cell Viability - LYMP2-002 (AID 977).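 Note: plate controls were DMSO only for no effect and 92 µM tetraoctylammonium bromide for full effect.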 The conditions noted are these: LYMP2-002 lymphoblastoid cell viability, qHTS; series mostly up to 92.2 µM. A digest of the protocol: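 In this qHTS viability screen, 2500 human lymphoblastoid cells per well receive compound for 24 hr at 37 C, and luciferase-based ATP luminescence gives the viability signal. Tetraoctylammonium bromide serves as positive control.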

A short description of assay [10]: Cell Viability - LYMP2-008 (AID 980). Note: % is set by controls: 0 for no effect and ±100 for the full control effect; nearly all actives have a fitted effect of over 60% in size. The note with it: LYMP2-008 lymphoblastoid cell viability, qHTS; series mostly up to 92.2 µM. Summed up: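 Cytotoxicity determined from ATP-dependent luciferase luminescence (CellTiter-Glo) following 24 h compound exposure of human lymphoblastoid LYMP2-008 cells at 37 C. Concentration-response data fitted to the Hill equation to give AC50.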

Assay [11] can be described thus: Cell Viability - LYMP2-012 (AID 982).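 Note: cellular ATP by luciferase luminescence where a drop means cytotoxicity; cells exposed to compound for one day before reading; 0% = DMSO only and full loss = 92 µM tetraoctylammonium bromide; nearly all actives have a fitted effect of over 55% in size.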 The conditions noted are these: LYMP2-012 lymphoblastoid cell viability qHTS; series mostly up to 92.2 µM.
The nature of assay [12]: Cell Viability - LYMP2-014 (AID 983).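 Note: plate controls were DMSO only for no effect and 92 µM tetraoctylammonium bromide for full effect; nearly all actives have a fitted effect of over 50% in size.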 The note with it: LYMP2-014 lymphoblastoid cells, viability qHTS; series mostly up to 92.2 µM. A digest of the protocol: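 Intracellular ATP loss, read by luciferase luminescence, measures acute cytotoxicity after 24 h compound exposure of lymphoblastoid LYMP2-014 cells (2500/well, 37 C). Concentration-response data fitted to the Hill equation for AC50.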

The nature of assay [13]: Cell Viability - LYMP2-016 (AID 984). Note: % is set by controls: 0 for no effect and ±100 for the full control effect; nearly all actives have a fitted effect of over 55% in size. The conditions noted are these: LYMP2-016 lymphoblastoid cell viability, qHTS; series mostly up to 92.2 µM. Summed up: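 Cells were seeded at 2500 per well and rested 5 hr before a 24 hr compound exposure at 37 C. Viability was then gauged as cellular ATP by luciferase luminescence, with AC50 values fitted to the Hill equation.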
The nature of assay [14]: Cell Viability - LYMP2-020 (AID 986). The note with it: series mostly up to 92.2 µM. Summed up: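 Cytotoxicity in qHTS format: luminescent ATP readout from CellTiter-Glo after 24 h compound exposure at 37 C in complete medium. LYMP2-020 lymphoblastoid cells were seeded at 2500/well; concentration-response data fitted to the Hill equation for AC50.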
A short description of assay [15]: Cell Viability - LYMP2-024 (AID 988).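 Note: plate controls were DMSO only for no effect and 92 µM tetraoctylammonium bromide for full effect; nearly all actives have a fitted effect of over 60% in size.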 The note with it: LYMP2-024 lymphoblastoid cell viability; series mostly up to 92.2 µM. Summed up:
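Cytotoxicity was taken as a decrease in ATP (CellTiter-Glo luminescence) after 24 hr compound exposure at 37 C of LYMP2-024 lymphoblastoid cells, 2500 cells/well. Concentration-response data were fitted to the Hill equation to give AC50.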

A short description of assay [16]: Cell Viability - LYMP2-026 (AID 989). Note: % is set by controls: 0 for no effect and ±100 for the full control effect; nearly all actives have a fitted effect of over 50% in size. The conditions noted are these: LYMP2-026 lymphoblastoid cell viability, qHTS; series mostly up to 92.2 µM. Summed up: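 Cytotoxicity read as ATP-dependent luminescence (CellTiter-Glo, 30 min room temperature) after 24 h compound treatment at 37 C. LYMP2-026 lymphoblastoid line seeded at 2500 cells/well; AC50 derived by standard Hill equation.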

The nature of assay [17]: Cell Viability - LYMP1-002 - Assay at 40 hr (AID 994).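 Note: 0% = DMSO only and full inhibition = 92 µM tetraoctylammonium bromide; nearly all actives have a fitted effect of over 60% in size.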 The conditions noted are these: LYMP1-002 lymphoblastoid cell viability; series mostly up to 92.2 µM. Summed up:
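Cytotoxicity was read as loss of cellular ATP (CellTiter-Glo luminescence) after 40 hr compound exposure at 37 C of 2500 LYMP1-002 lymphoblastoid cells per well. Concentration-response data were fitted with the standard Hill equation to give AC50.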

Assay [18] is described as follows: qHTS assay for small molecule antagonists of retinoid X receptor alpha signaling (AID 588546; active = well fitted inhibition curve with a large enough effect in the signal ratio, with a control signal flat, not every such curve was filed as active; the % refers to the signal ratio;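 note: cells stimulated with 9-cis-retinoic acid as agonist; % is set by controls: 0 for no effect and ±100 for the full control effect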). The conditions noted are these: HEK293T RXRa-UAS-bla, beta-lactamase ratio, antagonist mode; measured here: W530 green channel, cytotoxicity proxy. A digest of the protocol: (§1)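 Beta-lactamase reporter inhibition, read as CCF4 fluorescence ratio (ex 405, em 460/530 nm) after 2 h at RT. HEK293T UAS-bla cells, 2500/well, were stimulated with 9-cis-RA at 500 or 100 nM final alongside test compound for 18 h at 37 C.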

The target of assay [19] is Retinoic acid receptor RXR-alpha (Homo sapiens) (UniProt P19793). The description is as above. The conditions noted are these: HEK293T RXRa-UAS-bla, beta-lactamase ratio, antagonist mode. A digest of the protocol: as §1
Assay [20] can be described thus: qHTS assay for environmental chemicals that activate the Aryl hydrocarbon Receptor (AhR) signaling pathway (AID 651777). Note: % of control where 0% means no effect; nearly all actives have a fitted effect of over 15% in size. The conditions noted are these: 1A2-DRE human hepatoma cells, luciferase, 24 h; activation: stronger effect = higher value. Summed up:
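Measured luciferase activity, read 30 min after One-Glo addition at room temperature, from human hepatoma cells bearing a dioxin response element–CYP1A2 promoter reporter and exposed to compound for 24 hr at 37 C.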

Sequence of Retinoic acid receptor RXR-alpha (Homo sapiens) (P19793 whole entry, looked up): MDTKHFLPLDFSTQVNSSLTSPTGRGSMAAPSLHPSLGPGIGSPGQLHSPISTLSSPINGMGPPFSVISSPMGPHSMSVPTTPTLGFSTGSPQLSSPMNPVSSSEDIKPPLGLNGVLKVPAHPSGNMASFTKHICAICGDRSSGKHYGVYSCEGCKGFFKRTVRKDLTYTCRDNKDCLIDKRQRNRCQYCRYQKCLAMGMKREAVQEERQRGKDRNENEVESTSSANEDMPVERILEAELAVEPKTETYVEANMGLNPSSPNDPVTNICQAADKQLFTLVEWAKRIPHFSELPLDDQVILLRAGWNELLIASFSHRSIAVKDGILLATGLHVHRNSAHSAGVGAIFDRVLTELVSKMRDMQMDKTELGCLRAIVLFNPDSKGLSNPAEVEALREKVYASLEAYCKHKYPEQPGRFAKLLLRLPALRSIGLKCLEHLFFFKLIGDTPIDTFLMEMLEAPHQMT

`Cc1ccc(S(N)(=O)=O)cc1`: the Potency in [1] is > 92 µM (inactive). Further, the Potency result in [2], in assay [3], in assay [4], in [5], in [6] and in assay [7] was “inactive” in each case. Moreover, the Potency entry in assay [8], in [9], in assay [10], in [11], in assay [12] and in assay [13] was “inactive” throughout. The Potency result in assay [14], in assay [15], in assay [16] and in [17] was “inactive” throughout. The max response in assay [18] is -1.11% and -7.98%; in assay [19], 8.77% (inactive) and 1.7% (inactive). For the same compound, the activation in [20] was -0.842% (inactive).
As to `C=CC1CO1` (stereo not given), the Potency in [1] is > 92 µM (inactive). The Potency result in assay [2], in assay [3], in assay [4], in [5], in assay [6] and in assay [7] was “inactive” throughout. Moreover, the Potency entry in [8], in assay [9], in [10], in assay [11], in assay [12] and in assay [13] was “inactive” throughout. The Potency result in assay [14], in [15], in [16] and in assay [17] was “inactive” in each case. Besides, the max response in assay [18] is -2.46%; in [19], -9.54% (inactive). Besides, the activation in assay [20] was -0.433% (inactive).
As to `O=C(OCc1ccccc1)c1ccccc1O`, in [1], the Potency is > 92 µM (inactive). For the same compound, the Potency entry in assay [2], in [3], in [4], in assay [5], in [6] and in assay [7] was “inactive” throughout. Moreover, the Potency result in [8], in assay [9], in [10], in assay [11], in [12] and in [13] was “inactive” in each case. In addition, the Potency result in assay [14], in [15], in assay [16] and in [17] was “inactive” in each case. For the same compound, the max response in [18] is -7.45% and -18.3%; in [19] it was -0.686% (inactive) and -0.189% (inactive). In assay [20], the activation is -0.76% (inactive) and -0.296% (inactive).
`c1ccc(CSCc2ccccc2)cc1`: the Potency in assay [1] was > 92 µM (inactive). For the same compound, the Potency entry in assay [2], in assay [3], in assay [4], in assay [5], in assay [6] and in assay [7] was “inactive” throughout. Besides, the Potency result in [8], in assay [9], in assay [10], in [11], in assay [12] and in [13] was “inactive” in each case. The Potency entry in assay [14], in assay [15], in assay [16] and in assay [17] was “inactive” each time. In addition, the max response in [18] was -3.11%; in assay [19], 1.24% (inactive). The activation in assay [20] is -0.759% (inactive).
With `NC(=O)c1ccc([N+](=O)[O-])cc1`, the Potency in assay [1] is > 92 µM (inactive). For the same compound, the Potency entry in assay [2], in assay [3], in [4], in [5], in [6] and in assay [7] was “inactive” throughout. For the same compound, the Potency result in assay [8], in [9], in [10], in assay [11], in assay [12] and in assay [13] was “inactive” in each case. The Potency result in assay [14], in assay [15], in assay [16] and in assay [17] was “inactive” in each case. Further, the max response in assay [18] was -6.07%; in assay [19], -5.31% (inactive). For the same compound, the activation in assay [20] is -1.24% (inactive).
`Cc1ccc(C(=O)O)cc1[N+](=O)[O-]`: the Potency in [1] was > 92 µM (inactive). The Potency result in [2], in assay [3], in [4], in assay [5], in assay [6] and in assay [7] was “inactive” throughout. Moreover, the Potency entry in assay [8], in assay [9], in assay [10], in [11], in assay [12] and in [13] was “inactive” each time. The Potency entry in assay [14], in assay [15], in [16] and in assay [17] was “inactive” each time. The max response was -6.14% in assay [18] and 8.29% (inactive) in assay [19]. Also, in assay [20], the activation was -0.0314% (inactive).
